Source: PubChem BioAssay (EPA / NIEHS)
Records with an inconclusive call do not appear. Activity calls are given as the source filed them. Rule for the calls: active = hit-call score of the fitted dose curve at least 0.9, where 1 is the maximum; inconclusive = response in the unintended direction; inactive = score below 0.9.

What follows are compounds tested against Estrogen receptor (Homo sapiens) (UniProt P03372) (assay: OT_ER_ERaERa_1440: Odyssey Thera (OT) 24-hour HEK293T Protein-Complementation Assay for Estrogen Receptor-alpha/-alpha Homodimer (AID 2283349);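 note: hits raise fluorescence above DMSO for agonists and antagonists alike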).
Summary of the method: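 HEK293T, stable ERα LBD (aa 310-547) homodimer PCA; 24 h compound exposure; mean fluorescence intensity (nuclear for agonists, nuclear plus cytoplasmic for antagonists) vs vehicle; positive fitting direction, DMSO baseline.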

Estrogen receptor (Homo sapiens), sequence (P03372 whole entry, looked up, the tested form may be a part): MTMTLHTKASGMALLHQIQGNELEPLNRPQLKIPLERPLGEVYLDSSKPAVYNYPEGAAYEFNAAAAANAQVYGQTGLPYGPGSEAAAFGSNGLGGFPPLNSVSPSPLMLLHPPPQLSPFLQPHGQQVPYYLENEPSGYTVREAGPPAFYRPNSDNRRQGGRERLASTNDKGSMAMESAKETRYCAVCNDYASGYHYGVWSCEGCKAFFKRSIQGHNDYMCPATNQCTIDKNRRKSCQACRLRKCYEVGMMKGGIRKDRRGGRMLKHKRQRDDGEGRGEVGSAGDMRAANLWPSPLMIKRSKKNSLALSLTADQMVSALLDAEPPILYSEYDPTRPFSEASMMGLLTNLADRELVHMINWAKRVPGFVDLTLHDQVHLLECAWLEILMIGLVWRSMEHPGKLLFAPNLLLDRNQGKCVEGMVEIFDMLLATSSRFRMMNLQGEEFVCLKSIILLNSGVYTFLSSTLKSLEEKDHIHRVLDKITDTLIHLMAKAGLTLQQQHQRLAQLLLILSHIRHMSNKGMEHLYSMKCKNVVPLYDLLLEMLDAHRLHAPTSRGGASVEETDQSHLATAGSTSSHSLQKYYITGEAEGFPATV

Row | SMILES | outcome
1 | CNC(=O)O/N=C/C(C)(C)S(C)(=O)=O | inactive
2 | CCOc1ccc(N)cc1 | inactive
3 | N#CCC#N | inactive
4 | O=CCCl | inactive
5 | CCN(CCO)CCO | inactive
6 | N#Cc1cccnc1 | inactive
7 | O=C(O)COc1ccc(Cl)cc1 | inactive
8 | CCCCCCCCCCCCN(C)C | inactive
9 | CCCSP(=S)(OCC)Oc1ccc(SC)cc1 (stereo not drawn) | inactive
10 | Cc1cc(Cl)ccc1OC(C)C(=O)O (stereo not drawn) | inactive
11 | O=C(NC(=O)c1c(F)cccc1F)Nc1cc(Cl)c(OC(F)(F)C(F)C(F)(F)F)cc1Cl (stereo not drawn) | inactive
12 | O=S1OC[C@@H]2[C@H](CO1)[C@]1(Cl)C(Cl)=C(Cl)[C@@]2(Cl)C1(Cl)Cl (stereo partly drawn) | inactive
13 | C=CCN=C=S | inactive
14 | O=C(NC(=O)c1c(F)cccc1F)Nc1ccc(Cl)cc1 | inactive
15 | CC(C)=CC1C(C(=O)OCc2cccc(Oc3ccccc3)c2)C1(C)C (stereo not drawn) | inactive

The compounds below were run against Estrogen receptor (Homo sapiens) (UniProt P03372) (assay: OT_ER_ERaERa_0480: Odyssey Thera (OT) 8-hour HEK293T Protein-Complementation Assay for Estrogen Receptor-alpha/-alpha Homodimer (AID 2283351);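 note: rise in fluorescence from reassembled reporter fragments on ERα LBD homodimer in nucleus or whole cell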).
Summary of the method: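 Measures ERα LBD (aa 310-547) homodimer complementation in stably transfected HEK293T at 8 h post-dose, with fluorescence intensity quantified on a laser scanning cytometer relative to DMSO controls.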

Row | SMILES | outcome
16 | CNC(=O)O/N=C/C(C)(C)S(C)(=O)=O | inactive
17 | CCOc1ccc(N)cc1 | inactive
18 | N#CCC#N | inactive
19 | O=CCCl | inactive
20 | CCN(CCO)CCO | inactive
21 | N#Cc1cccnc1 | inactive
22 | O=C(O)COc1ccc(Cl)cc1 | inactive
23 | CCCCCCCCCCCCN(C)C | inactive
24 | CCCSP(=S)(OCC)Oc1ccc(SC)cc1 (stereo not drawn) | inactive
25 | Cc1cc(Cl)ccc1OC(C)C(=O)O (stereo not drawn) | inactive
26 | O=C(NC(=O)c1c(F)cccc1F)Nc1cc(Cl)c(OC(F)(F)C(F)C(F)(F)F)cc1Cl (stereo not drawn) | inactive
27 | O=S1OC[C@@H]2[C@H](CO1)[C@]1(Cl)C(Cl)=C(Cl)[C@@]2(Cl)C1(Cl)Cl (stereo partly drawn) | inactive
28 | C=CCN=C=S | inactive
29 | O=C(NC(=O)c1c(F)cccc1F)Nc1ccc(Cl)cc1 | inactive
30 | CC(C)=CC1C(C(=O)OCc2cccc(Oc3ccccc3)c2)C1(C)C (stereo not drawn) | inactive

What follows are compounds tested against Estrogen receptor (Homo sapiens) + Estrogen receptor beta (Homo sapiens) (UniProt P03372+Q92731) (assay: OT_ER_ERaERb_0480: Odyssey Thera (OT) 8-hour HEK293T Protein-Complementation Assay for Estrogen Receptor-alpha/-beta Heterodimer (AID 2283352)).
Summary of the method: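 Fluorescence intensity readout from a protein-fragment complementation reporter in HEK293T; ER-alpha/ER-beta LBD heterodimer. Dosing 8 h. Gain-of-signal fit relative to DMSO negative control; laser scanning cytometry of whole-well cell population.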

Estrogen receptor (Homo sapiens) + Estrogen receptor beta (Homo sapiens), sequence (P03372 whole entry, looked up, the tested form may be a part): as above
Estrogen receptor (Homo sapiens) + Estrogen receptor beta (Homo sapiens), sequence (Q92731 whole entry, looked up, the tested form may be a part): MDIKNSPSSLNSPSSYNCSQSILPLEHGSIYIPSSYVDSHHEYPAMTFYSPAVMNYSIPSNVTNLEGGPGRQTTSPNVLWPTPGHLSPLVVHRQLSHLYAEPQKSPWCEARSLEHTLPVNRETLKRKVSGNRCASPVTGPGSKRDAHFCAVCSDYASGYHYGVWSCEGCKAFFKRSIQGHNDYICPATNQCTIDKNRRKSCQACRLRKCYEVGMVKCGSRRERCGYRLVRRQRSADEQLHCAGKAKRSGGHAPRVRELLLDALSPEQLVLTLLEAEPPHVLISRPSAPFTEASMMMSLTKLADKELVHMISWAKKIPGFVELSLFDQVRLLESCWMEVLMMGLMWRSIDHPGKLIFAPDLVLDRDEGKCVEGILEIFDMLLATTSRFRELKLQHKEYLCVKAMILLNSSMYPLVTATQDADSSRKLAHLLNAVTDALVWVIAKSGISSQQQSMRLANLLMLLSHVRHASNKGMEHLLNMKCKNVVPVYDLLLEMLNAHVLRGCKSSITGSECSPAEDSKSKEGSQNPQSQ

Row | SMILES | outcome | AC50
31 | CNC(=O)O/N=C/C(C)(C)S(C)(=O)=O | inactive | –
32 | CCOc1ccc(N)cc1 | inactive | –
33 | N#CCC#N | inactive | –
34 | O=CCCl | inactive | –
35 | CCN(CCO)CCO | inactive | –
36 | N#CCCC(Br)(C#N)CBr (stereo not drawn) | inactive | –
37 | O=C(O)COc1ccc(Cl)cc1 | inactive | –
38 | CCCCCCCCCCCCN(C)C | inactive | –
39 | CCCSP(=S)(OCC)Oc1ccc(SC)cc1 (stereo not drawn) | – | 22.7 µM (active)
40 | Cc1cc(Cl)ccc1OC(C)C(=O)O (stereo not drawn) | inactive | –
41 | O=C(NC(=O)c1c(F)cccc1F)Nc1cc(Cl)c(OC(F)(F)C(F)C(F)(F)F)cc1Cl (stereo not drawn) | inactive | –
42 | O=C(NC(=O)c1c(F)cccc1F)Nc1ccc(Cl)cc1 | inactive | –
43 | CC(C)=CC1C(C(=O)OCc2cccc(Oc3ccccc3)c2)C1(C)C (stereo not drawn) | inactive | –
